In ChEMBL document CHEMBL4888484, “Replenishing the malaria drug discovery pipeline: Screening and hit evaluation of the MMV Hit Generation Library 1 (HGL1) against asexual blood stage Plasmodium falciparum ,using a nano luciferase reporter read-out” (2022):
About 540 (0.36%) of roughly 150,000 compounds showed an effect of 50% or more. For the sample, strong results were picked, then their nearest neighbours and some compounds at random.

tested on: Plasmodium falciparum; assay: Primary screen in NF54 nanoGlo assay, in single point, at 2uM, 72h; a lower Z score goes with more inhibition; type: functional, Erythrocyte; conditions: timepoint 72 hour

| SMILES | % Inhibition | Z score |
| --- | --- | --- |
| O=C1CN(Cc2nc(-c3ccccc3)nn2C2CCCCC2)CCN1 | -7% | 1.19 |
| Oc1cc(-c2ccc(F)cc2)nn1-c1nc2ccccc2[nH]1 | 36% | -4.09 |
| Cc1cccc2c(-c3cccc(C(N)=O)n3)c[nH]c12 | -6% | 1.19 |
| CCn1cc(C(=O)Nc2ccc(OCCN3CC[C@H](C)C3)cc2)cn1 | 5% | -0.92 |
| CCc1nc2cc(N3CCC(C(=O)Nc4ccc5c(c4)OCO5)CC3)cnc2nc1CC | 73% | -0.75 |
| CC[C@H]1CCCCCN1C(=O)c1ccnc(OC2CCC2)c1 | -5% | 0.5 |
| CC1CC(C(=O)NCC2CCCCC2)c2ccccc2N1 (centres undefined) | 3% | -0.43 |
| CCn1ccc(C(=O)N2CC(N(Cc3cccnc3)S(C)(=O)=O)C2)n1 | -4% | 0.78 |
| O=C(NCCN1CCC(CO)CC1)N1CC(Oc2ccccc2F)C1 | -17% | 1.55 |
| OC[C@H]1CCCN(CCNc2ccc3cc(Cl)ccc3n2)C1 | 12% | -1.36 |
| CNC(=O)Nc1cccc(NC(=O)c2cncc(-c3cnn(C)c3)c2)c1 | 24% | -3.15 |
| CCOC1CC(N(C)S(=O)(=O)c2cnc(C)s2)C12CCC2 (centres undefined) | -5% | 0.63 |
| CC(C)c1cccc(Nc2nc3ccncc3n(C(C)C)c2=O)c1 | 91% | -8.7 |
| CC1CCC(O)(CS(=O)(=O)Cc2nccs2)CC1 (centres undefined) | -8% | 1.13 |
| CC(C)CNC(=O)CS(=O)(=O)Cc1ccccc1 | -6% | 1.18 |
| NC(=O)[C@@H]1CCCCN1C(=O)c1ccnc(-n2cccn2)c1 | 12% | -1.33 |
| COc1ccnc(NCCCNc2nccc(OC)n2)n1 | -4% | 0.53 |
| CNC(=O)CCCC(=O)Nc1ccc(Br)cc1O | -9% | 0.88 |
| COc1ccc(NC(=O)c2sc3nc(C)c(C(=O)Nc4ccc(C)cc4C)c(-c4ccccc4Cl)c3c2N)cc1 | 38% | -3.76 |
| CCOC(=O)C1(C(=O)NCc2cc(C)on2)CCCC1 | 7% | -0.84 |
| COc1ccc(Cl)cc1-c1cc(C(=O)N2CCOCC2)ccn1 | 3% | -0.54 |

| SMILES | % Inhibition | Z score |
| --- | --- | --- |
| COc1ccc(C2CC(c3ccc(C)cc3)n3ncnc3N2C(=O)c2ccccc2)cc1 (centres undefined) | 32% | -3.62 |
| COc1ccc([C@@H](CC(=O)N2CCCC2)c2cn(Cc3ccccc3)c3ccccc23)cc1 | -8% | 0.98 |
| CCN(C(C)=O)c1nc2ccccc2n(CC(=O)Nc2cccc(C(C)=O)c2)c1=O | -6% | 0.97 |
| COCCN1CC[C@H](CN(C)S(=O)(=O)Cc2ccc(Cl)cc2)C1 | -6% | 1.12 |
| Nc1nc(C2CC(N)C2)cc(N2CCC(Oc3ccccc3Cl)CC2)n1 (centres undefined) | 50% | -7.79 |
| Cc1cc(C2CCC(C(=O)NCC3CC3)CN2C(=O)NC(C)C)ccc1F (centres undefined) | 0% | 0 |
| Cc1nnc(NCc2ccc(-c3cccc(Cl)c3Cl)o2)n1C | -8% | 0.79 |
| Cc1ccc(-c2nc(CC(=O)N3CCC(C(C)(C)C)C(O)C3)cs2)o1 (centres undefined) | -3% | 0.35 |
| CCc1cc(NC(=O)N[C@@H](C)c2nc(C(F)(F)F)no2)n(C)n1 | -7% | 1 |
| Cc1csc(CNC(=O)NCc2nnc3n2CCOCC3)c1 | -2% | 0.17 |
| CC1=C(C(=O)Nc2ccccc2)[C@H](c2ccc(Cl)cc2)c2c(n(C)c(=O)n(C)c2=O)N1 | -3% | 0.36 |
| C[C@@H](C(=O)N(C)CC1(CO)CCCC1)N1CCN(C)CC1 | -13% | 1.47 |
| O=C(N[C@@H](Cn1nccn1)c1ccccc1)c1ccncc1 | -13% | 1.97 |
| CC[C@H](C)N1CC(=O)N(c2ccns2)C1=O | -14% | 2.59 |
| Cc1ccc(S(=O)(=O)c2cn(Cc3ccccc3)c3cc(N4CCCCC4)c(F)cc3c2=O)cc1 | -24% | 2.28 |
| COc1ccc(CN(Cc2ccncc2)CC2CCN(C3CCN(C)CC3)CC2)c(F)c1 | 88% | -10.13 |
| c1ccc(C2=NN(c3ccc(-c4cc(-c5ccccc5)[n+](-c5ccccc5)c(-c5ccccc5)c4)cc3)[C@H](c3ccccc3)C2)cc1 | 91% | -14.02 |
| COc1ccc(-c2c(-c3ccc(C)c(C)c3)[nH]c3c2c(=O)[nH]c(=O)n3C)cc1 | -4% | 0.68 |
| Cc1[nH]ncc1CCCNCc1cccc(O)c1 | 39% | -0.35 |
| O=C(c1nnn(-c2ccccc2Cl)c1-c1cccnc1)N1CCN(c2ccccc2)CC1 | -8% | 0.9 |
| CN(CC(=O)NCCCc1ccco1)c1nnc(N2CCCC2=O)s1 | -11% | 2.07 |

| SMILES | % Inhibition | Z score |
| --- | --- | --- |
| COc1ccccc1COC(=O)Nc1c(C)nn(C)c1Cl | 2% | -0.32 |
| CCc1ncnc(N2CC[C@H](Cc3nnn[nH]3)C2)c1F | -13% | 1.77 |
| Cc1ncsc1C(=O)N1CCC2(CCCCC2)C1 | 37% | -5.42 |
| Cc1cc(-c2cncc(CN3CCC(C(N)=O)CC3)c2)ccc1F | -2% | 0.18 |
| CN(C)Cc1ccc(O)c(CCc2ccccc2)n1 | 64% | -4.36 |
| CN1CCC(NC(=O)NCC2(CO)CCC2)C1c1ccccc1 (centres undefined) | -12% | 2.33 |
| Cc1ccc(C(N)=O)c(NCC2(N3CCN(C)CC3)CCCC2)n1 | -17% | 1.6 |
| CC(C)c1nc(C(=O)Nc2[nH]nc(C3CC3)c2C#N)cs1 | -25% | 3.79 |
| CCc1ocnc1C(=O)NC1CCCCCC1C(=O)OC (centres undefined) | -7% | 0.61 |
| Cc1ccc(C(=O)Nc2ncn(Cc3c(F)cccc3Cl)n2)cc1 | -15% | 1.74 |
| COC(=O)C1=C(c2ccccc2)S/C(=C2/C(=S)C(C)(C)Nc3ccc(C)cc32)S1 | -8% | 0.99 |
| CC(=O)Nc1ccc(C)cc1S(=O)(=O)N1CC=C(c2c(C)n(Cc3ccc(Cl)cc3)c3ccccc23)CC1 | -14% | 1.87 |
| CNc1nc(N2CCOCC2)nc2ccccc12 | 2% | -0.34 |
| Cc1ccc(-c2cc(O)cc(CC[C@H]3CCCCN3)c2)c(C)n1 | 61% | -8.76 |
| O=C(c1ccc(-c2noc(C(F)(F)F)n2)cc1)N1CCC1 | 29% | -3.23 |
| O=C(Nc1ccc(-n2cnnn2)cc1)c1coc(-c2ccccc2)n1 | -6% | 1.22 |
| O=C(Nc1cnc(-n2ccnc2)nc1)c1ccc(F)cc1 | -18% | 2.84 |
| COc1cc(NC(=O)Cc2ccc(OC)c(OC)c2)ncn1 | 8% | -1.51 |
| Cc1nn(C2CCCC2)c2nc(-c3cc(CN(C)C)cs3)[nH]c12 | 69% | -9.28 |
| CC(NC(=O)N(C)CC1CCCO1)c1ccc(N2CCOCC2)cc1 (centres undefined) | -3% | 0.42 |
| CC(=O)Nc1ccc(-c2cn(C)c[n+]2C)cc1 | -42% | 4.97 |

| SMILES | % Inhibition | Z score |
| --- | --- | --- |
| CCOC1CC(NC(C)C(=O)N(C)Cc2cccc(F)c2)C12CCCC2 (centres undefined) | 4% | -0.62 |
| CC(C)CCn1ccc(NC2CCN(C)CC2)n1 | -15% | 1.91 |
| COC[C@H]1CCCN1S(=O)(=O)N1CCC(c2cc[nH]n2)CC1 | -7% | 0.81 |
| Cc1ccc(C)c(NC(=O)c2c(Oc3ccc(F)cc3)nc(C)c(Cl)c2C)c1 | -8% | 1.01 |
| O=C(NC1CCCC1)[C@@H](c1ccccc1)N1CCS(=O)(=O)CC1 | 7% | -0.84 |
| CCOc1ccc2ccccc2c1C(=O)Nc1cc(C)nn1-c1nc2c(c(=O)[nH]1)CCC2 | 92% | -17 |
| Fc1ccc(COc2cccc(CNCCN3CCOCC3)c2)cc1 | 33% | 1.13 |
| CC(C)(C)[C@H]1CCc2c(sc(NC(=O)CN3CCCC3)c2C#N)C1 | 10% | -1.29 |
| CN1CCN(C2(CNc3ccnc4ccccc34)CCCC2)CC1 | 99% | -9.07 |
| COCC(=O)N1CCc2cc3ccc2[C@@H]1c1cccc(c1)OCCCNC(=O)c1cc(ccc1O)O3 | -2% | 0.47 |
| Cc1cccc(CN(Cc2cccc(C)n2)C[C@H]2CCCCO2)n1 | 90% | -9.86 |
| Cn1cccc1CN(C(=O)c1cc2ccccc2[nH]1)C1CC1 | -5% | 1 |
| O=C(NCc1ccccc1)c1[nH]cnc1C(=O)N1CCCCC1 | 11% | -1.23 |
| CC[C@@]1(C)CCCN(C(=O)Cc2c(C)noc2Cl)C1 | 85% | -13.67 |
| O=C(NCc1ccco1)Nc1nccs1 | 1% | -0.2 |
| C[C@@H](NCc1ccc2c(c1)COC(C)(C)O2)c1cccc(O)c1 | -21% | 2.42 |
| COc1ccccc1C(=O)C(=O)NC1CC(C)(C)NC(C)(C)C1 | -6% | 0.73 |
| COc1ccccc1-c1cn[nH]c1-c1ccc(OCc2cc(C)ccc2C)cc1O | 0% | 0 |
| CCN(C(=O)c1nn(C)c2ccc(C)cc12)[C@H]1COC[C@@H]1O | 5% | -1 |
